The whole screen tested about 4,100 compounds, of which about 1,600 (39%) were called active. Not shown: some 25% with an inconclusive outcome. Calls follow the shape of the dose curve; as a rule, active = well fitted inhibition curve with a large enough effect; inconclusive = small, poorly fitted or top-dose-only effect; inactive = no such curve, though single readings can be large or run the other way. Some of the results follow.
Assay: qHTS Validation assay for Inhibitors of Plasmodium falciparum Dd2 growth in vitro; also: nearly all actives have a fitted effect of over 70% in size
Details: P. falciparum Dd2 in RBCs, SYBR Green growth, 72 h; series mostly up to 28.7 µM; activity change, negative = inhibition: at the top concentration
Outline: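 P. falciparum Dd2-infected red blood cells (2.5% hematocrit, 0.3% parasitemia) grown 72 h at 37 °C under 5% O2 with compounds in a titration, 29 uM to 0.5 nM final. Growth read as SYBR Green-1 fluorescence after ~16 h lysis; artesunate 300 nM as positive control.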
% is scaled to controls: 0 for no effect and ±100 for the full control effect; potency is read from the fitted curve at half-maximal effect.

Potency, active:
COc1ccccc1CN1COc2ccc3c(oc(=O)c4ccccc43)c2C1 2.11 µM
CC1CCN(C(=O)C[C@@H]2c3nc(NC(=O)c4cccc(F)c4)sc3C[C@@H]3[C@](C)(CO)[C@H](O)CC[C@]32C)CC1 10.6 µM
COC(=O)C1=C(C)NC(C)=C(C(=O)OCCCN2CCC(c3ccccc3)(c3ccccc3)CC2)C1c1cccc([N+](=O)[O-])c1 (configuration not stated) 2.99 µM
Cc1ccc(C)c(CN2C(=O)c3ccccc3S(=O)(=O)c3ccc(C(=O)NCCc4ccc(Cl)cc4)cc32)c1 7.5 µM
Cc1cc(N2CCN(C)CC2)nc2ccc(NC(=O)Nc3cccc(Cl)c3)cc12 4.22 µM
Cn1c(SCC(=O)N2c3ccccc3CCc3ccccc32)nnc1-c1cc2ccccc2cc1O 8.41 µM
COc1ccc(CNCc2cc3c(C(C)(C)C)nn(-c4ccccc4)c3[nH]c2=O)cc1 0.842 µM
CCn1cc(CN2CCCC23CCN(c2cc(C)nc4ccccc24)CC3)c(C)n1 4.22 µM
CCCCCCSc1ccc([C@H]2N[C@@](Cc3ccccc3)(C(=O)OC)[C@H]3C(=O)N(C)C(=O)[C@@H]23)cc1 4.73 µM
O=C(Nc1ccc(Cl)cc1)N1CCC2(CC1)CCN(Cc1cccs1)c1ccccc1O2 8.41 µM
O=C(CCl)Nc1cccc(-c2cnc3ccccc3n2)c1 6.68 µM
O=C(NNc1nc(-c2ccc(Br)cc2)cs1)c1ccco1 5.31 µM
COc1ccc(NS(=O)(=O)c2cc(NC(=O)/C=C/c3cc(OC)c(OC)c(OC)c3)ccc2N2CCCCC2)cc1 6.68 µM
CC(C)c1nc2c(c(-c3ccc(O)cc3)n1)CCN(Cc1ccc(OC(F)(F)F)cc1)CC2 2.99 µM
COc1ccccc1N1CCN(C(=O)c2ccc3c(c2)N(Cc2cc(C)ccc2C)C(=O)c2ccccc2S3(=O)=O)CC1 9.44 µM
O=S(=O)(c1ccc(Cl)cc1)N1CCN(C(=S)Nc2ccccc2F)CC1 2.37 µM
COc1ccc(Oc2c(C(F)(F)F)oc3c(CN4CCCC(C)C4)c(O)ccc3c2=O)cc1 (configuration not stated) 2.37 µM
OC(CN1CCN(c2ccccn2)CC1)Cn1c2ccc(Cl)cc2c2cc(Cl)ccc21 (configuration not stated) 2.99 µM
COc1ccc(-c2cnc3[nH]cc(CC(=O)NCc4cccnc4)c3c2)cn1 6.85 µM
Nc1cc[n+](CC(=O)c2ccc3c(c2)OCCO3)cc1 13.3 µM
CC1=C[C@@H](CNC(C)C)[C@H](C(C)C)C[C@H]1Cc1nnc(-c2ccc(C)cc2)o1 13.7 µM
CCOC(=O)c1nnn(-c2nonc2-n2cccc2)c1CN1CCCCC1 7.5 µM
O=C(Nc1ccc(-c2csc(Nc3ccccc3)n2)cc1)c1cc([N+](=O)[O-])cc(C(F)(F)F)c1 2.11 µM
CCOc1ccc(C2=C(C(C)=O)Sc3nnc(C)n3N2C(C)=O)cc1 5.31 µM
CCOc1ccc(NC(=O)c2cnn3c2NC(c2cccc(OC)c2)=CC3c2ccccc2)cc1 (configuration not stated) 4.73 µM
COc1cccc(NC(=O)CN(C)C(=O)c2ccc(-c3ccc(Cl)cc3)o2)c1 4.22 µM
CCCS(=O)(=O)c1nc(S(=O)(=O)c2ccc(C)cc2)c(NCCCOC(C)C)s1 2.11 µM
CCN(c1ccccc1)S(=O)(=O)c1cc(Br)cc2c1N(C(=O)C1CC1)CC2 2.99 µM
COc1ccc(C2=C(Nc3ccc(C)cc3)c3ccccc3C2=O)cc1 4.73 µM
C=C(C)COc1ccc(-c2ncnc(C(F)(F)F)c2-c2ccccc2)c(O)c1 2.37 µM
COc1ccc(C(CCN2CCN(c3ccccc3)CC2)c2c(O)cc(OC)cc2OC)cc1 (configuration not stated) 0.944 µM
Cc1ccccc1OCCSc1nc2ccc(NC(=O)c3ccccc3)cc2s1 15 µM
COc1ccc(-c2cnc([C@@H]3COCCN3Cc3ccccc3O)[nH]2)cc1 17.2 µM
CCCCC(=O)Nc1nc(C)c(-c2csc(Nc3cc(OC)ccc3OC)n2)s1 9.44 µM
O=C1CC(c2ccccc2)N(Cc2ccncc2)CCCN(C(=O)Nc2ccccc2F)CCN1 (configuration not stated) 1.68 µM
CCCC(=O)NC(c1ccccc1)c1ccc2cccnc2c1O (configuration not stated) 6.68 µM
Cc1ccccc1CN1C[C@@H]2C[C@@H](c3cn[nH]c3-c3ccccc3)N3CCC[C@@]23C1=O 15 µM
Oc1ccc(CNc2ccc(C(F)(F)F)cc2Cl)c2cccnc12 10.6 µM
CC(C)Cc1cc(C(=O)Nc2cc(Br)ccc2O)no1 4.73 µM
O=C(Nc1ccc2c(N3CCCC3)ncnc2c1)c1cccc(F)c1 4.73 µM
COc1cc2nc(NCCC(C)C)n3nc(-c4ccccc4)nc3c2cc1OC 0.422 µM
CN(C)CC(CCC(CN(C)C)C(O)(c1ccccc1)c1ccccc1)C(O)(c1ccccc1)c1ccccc1 (configuration not stated) 2.11 µM
CN1CCN(C(=O)C(C)(C)Oc2nn(Cc3cccc(Cl)c3)c3ccccc23)CC1 7.69 µM
Cc1cccc(-c2cc(C3CCN(S(=O)(=O)c4cccc(C#N)c4)CC3)[nH]n2)c1 15 µM
COc1cccc(CN2CCC(N3CC(OCC4CC4)C34CCCCC4)CC2)n1 (configuration not stated) 4.22 µM
Cc1c(O)c(CN(C)C)cc2c1oc(=O)c1ccccc12 4.22 µM
CCCCN(C)CCCNC(=O)Cn1ncc2c3ccccc3n(Cc3cc(C)ccc3C)c2c1=O 0.75 µM

Activity change, negative = inhibition, inactive:
Cc1noc(C)c1COC(=O)/C=C/c1ccc(Cl)cc1 -11.8%
COc1ccc(OC)c(NC(=O)c2ccc3c(c2)N(S(=O)(=O)c2ccccc2)CC3)c1 -26.8%
Cn1c(=O)oc2cc(S(=O)(=O)CCC(=O)N3CCN(c4ccccc4F)CC3)ccc21 37.6%
Cc1ccc(-c2cc(C(F)F)n3ncc(C(=O)Nc4ccc(S(=O)(=O)Nc5ccccc5C)cc4)c3n2)cc1 74.9%
CC(=O)N1Cc2ccccc2CC2(CCN(Cc3ccccn3)CC2)C1 17.5%
O=C(NCc1nnc2ccc(-c3ccccc3)nn12)c1cc(Cl)ccc1F -3.02%
COC[C@@H]1CN(C(=O)c2cc3ccccc3[nH]2)C[C@H]1c1ccncc1 -20.6%
COC(=O)c1cc(NC(=O)CC2C(=O)OCCN2Cc2ccccc2)cc(C(=O)OC)c1 (configuration not stated) 18.7%
CNC(=O)c1cc(-c2ccc([S+](C)(=O)[O-])cc2)cc2c1OCCN2Cc1cccnc1 -24.3% [at 43.1 µM]
CCCCOC(=O)N1CCC(N2CCCC(C(=O)N3CCOCC3)C2)CC1 (configuration not stated) 35%
COc1cncc(-c2cc(C(=O)NCc3cccnc3)c3c(c2)N(C)CCO3)c1 9.35% [at 43.1 µM]
Cc1ccc(-c2ccc(=O)n(CC(=O)Nc3ccc(C(C)C)cc3)n2)cc1 20.7%
COCCNc1nc2cc(C(=O)N3CC[C@H](CO)[C@@H](O)C3)ccc2n1C 19%
O=C(Cc1c[nH]c2ccccc12)N1CCc2c(nc(-c3ccc(F)cc3)[nH]c2=O)C1 -7.04%
Cc1ccncc1C(=O)N1CCCC(c2nnnn2C)C1 (configuration not stated) -2.38%
CCc1noc(-c2cccn3c(CNC(=O)c4ccccc4F)nnc23)n1 0%
COc1ccc(/C=C/C(=O)NCCc2ccc(OC)c(OC)c2)cc1 10.2%
CCC(O)c1cc2n(n1)CCN(C(=O)CN1CCOc3ccccc3C1)C2 (configuration not stated) 8.38%
COc1ccc(-c2cc3c(=O)n(CCNC(=O)c4cc(OC)cc(OC)c4)ccn3n2)cc1 18.8%
COc1ccc(C2Cn3nnc(C(=O)NCc4ccc(F)cc4Cl)c3CO2)cc1 (configuration not stated) -9.54%
COC(=O)c1cccc(NC(=S)N[C@H]2CO[C@H]3[C@@H]2OC[C@H]3OC(=O)Nc2ccccc2)c1 7.55%
Cc1nn(C)cc1CN(C)C(=O)CC12CC3CC(CC(C3)C1)C2 21.6%
Cc1ccc(CN(C)C(=O)c2cc(COc3ccc(F)cc3Cl)on2)o1 20.9%
COC[C@@H]1CN(c2cnccn2)C[C@H]1C(=O)Nc1ccc(OC)nc1 17.9%
COc1ccc(Cl)cc1NC(=O)c1cc(C)nc2c1c(C)nn2-c1ccccc1 -0.338%
CCO[C@H]1OC(C(=O)N2CCN(Cc3ccccc3)CC2)=C[C@@H](C2CCCCC2)[C@@H]1CCCO -29.6%
O=C(NCc1ccc(Cl)cc1)C1CCN(S(=O)(=O)c2cccc3nonc23)CC1 72.7%
Cc1ccsc1CN1CCC(C(=O)N2CCCCCCNC(=O)CC2)CC1 -1.02%
Cc1cc(C)c(Cn2c(=O)n(CCCCC(=O)NCc3ccccc3Cl)c(=O)c3ccccc32)c(C)c1 33.1%
CCn1nc(C)c(-c2cc(C(=O)N3CCc4nc5cc(-c6ccccc6)[nH]n5c(=O)c4C3)no2)c1C -11.4%
COc1cccc(NC(=O)N[C@H]2[C@H](O)[C@@H](Oc3ccccc3)[C@@H]3OC[C@H]2O3)c1 -19.2% [at 43.1 µM]
CN(C)Cc1cc(CC2(NCc3ccc(C#N)cc3)COC2)no1 20.6% [at 43.1 µM]
Cc1ccc(C)c(OC(=O)CSc2nnc(-c3cccs3)o2)c1 13%
Cc1ccc(S(=O)(=O)N2CCC(C(=O)NCC3CC3)CC2)cc1 18.4%
Cn1cc(-c2cccc(CO)c2)c2nc(COc3ccc(Cl)cc3)cn2c1=O -17.2% [at 43.1 µM]
COc1cc(OC)c(NC(=O)N2CCc3cc(S(=O)(=O)N4CCC(C)CC4)ccc32)cc1Cl 39.5%
COc1ccc(C(=O)N2CCCC3(C2)NC(=O)N(Cc2cccc(Cl)c2)C3=O)cc1F (configuration not stated) -22%
O=C(O)COc1ccc(-c2nccc3c2C(=O)N(Cc2ccccc2)CC(CNC(=O)c2ccc(F)cc2)O3)cc1 (configuration not stated) -17.6%
Cc1ncc2n1C(=O)N(C1CCN(Cc3ccnn3C)CC1)C2 41.7% [at 43.1 µM]
CCCS(=O)(=O)N1C[C@@H](COC)[C@H](c2nc(C)no2)C1 0%
Cc1cccc(C(=O)NCCc2ncc(C)n2C2CC2)c1 -5.93%
CC(C)N(Cc1nc2ccccc2[nH]1)C(C)C -3.28%
Cc1ccsc1C(=O)N1CCC(n2cc(-c3nc(C(C)C)no3)nn2)CC1 26.4%
CC(Sc1nc2sccc2c(=O)n1-c1ccccc1)C(N)=O (configuration not stated) 11.5%
COc1ccccc1C(=O)NCc1nnc2ccc(-c3ccc(C)cc3)nn12 0%
